Results on 18 compounds are retold here after PubChem BioAssay (NCATS).

Inconclusive results are not listed. Where a call stands in place of a potency, no number is given. Calls of active or inactive are those of the source. Calls follow the shape of the dose curve; as a rule, active = well fitted curve in the direction sought with a large enough effect; inconclusive = small, poorly fitted or top-dose-only effect, or another doubt; inactive = no such curve, though single readings can be large; an effect the other way counts as inactive or inconclusive.

The nature of assay [1]: qHTS to identify inhibitors of the type 1 interferon - major histocompatibility complex class I in skeletal muscle: primary screen against the NCATS Mechanism Interrogation Plate v5.0 (MIPE) Libary (AID 1347411). Also: nearly all actives have a fitted effect of over 65% in size. Also: potency is read from the fitted curve at half-maximal effect. Summed up:
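HLA-B HiBit myoblasts, dexamethasone-free medium + 4 ng/ml IFN-b, 24 h compound, 11-pt 1:3 from 46 uM final. Readout: Nano-Glo HiBiT lytic luminescence after 10 min lysis, RT.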
(qHTS replaces the single test concentration by a dilution series.)

A short description of assay [2]: qHTS for inhibitors of adenylyl cyclases using a fission yeast platform: a pilot screen against the NCATS LOPAC library (AID 1347410). An outline of the steps: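 Read-out: fbp1-GFP fluorescence by laser scanning cytometry (488 nm laser), a gain of signal when AC/cAMP-PKA signalling is inhibited. Strain CHP2027 expressing AC9, GNAS and PDE4D2; compounds at up to 57 µM; 18 h, 30C.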

Consider `Nc1ccn([C@@H]2O[C@H](CO)[C@@H](O)C2O)c(=O)n1` (some centres not stated), for which the Potency result in assay [1] was “inactive”. In the case of `C[C@H](Cc1ccc(O)c(O)c1)[C@@H](C)Cc1ccc(O)c(O)c1`, the compound was classed as inactive in assay [2]. In assay [1], the Potency entry was “inactive”. Consider `O=Nc1c(-c2c(O)[nH]c3cc(Br)ccc23)[nH]c2ccccc12`, for which the compound was called inactive in assay [2]. The Potency in assay [1] was 14.7 µM (active). As to `O=c1ccc2ccc(O)c(O)c2o1`, the result in assay [2] was inactive. In the case of `Nc1nc(Cl)nc2c1ncn2[C@H]1C[C@H](O)[C@@H](CO)O1`, the Potency entry in assay [1] is “inactive”. For the compound `Nc1nc(N)c(N=O)c(OCC2CCCCC2)n1`, in assay [2], the compound was classed as inactive. `CC(=O)N1CCN(c2ccc(OC[C@H]3CO[C@](Cn4ccnc4)(c4ccc(Cl)cc4Cl)O3)cc2)CC1`: the result in assay [2] was inactive.

In the case of `CN(C)c1ccc2nc3ccc(=[N+](C)C)cc-3sc2c1`, the Potency in assay [1] was 18.6 µM (active). On to `O=c1cc(N2CCOCC2)oc2c(-c3ccccc3)cccc12`, for which, in assay [2], the compound was classed as inactive. Regarding `C[C@@H](N)C1CCC(C(=O)Nc2ccncc2)CC1` (some centres not stated), the call in assay [2] was inactive. Further, the Potency entry in assay [1] is “inactive”. As for `O=c1oc2cc(O)ccc2s1`, the Potency result in assay [1] was “inactive”.

In the case of `O=C1c2c(O)cc(O)cc2OC(c2ccc(O)c(O)c2)C1O` (configuration not stated), in assay [2], the result was inactive. As to `NC(=NCc1ccccc1)NC(=O)c1nc(Cl)c(N)nc1N`, the call in assay [2] was inactive. With `O=C(CCc1ccc(O)cc1)c1c(O)cc(O)cc1O`, the compound was classed as inactive in assay [2]. Turning to `Cc1cc(O)c2c(c1)C(=O)c1cc(O)cc(O)c1C2=O`, the result in assay [2] was inactive. Further, the Potency result in assay [1] is “inactive”.

For `CC1(C)C(=O)N(CCN2CCC(C(=O)c3ccc(F)cc3)CC2)c2ccccc21`, the compound was classed as inactive in assay [2]. As to `Oc1ccc2ccccc2c1SSc1c(O)ccc2ccccc12`, the compound was called inactive in assay [2]. Take `Cc1cccc(-c2[nH]ncc2-c2ccc3ncccc3n2)n1`: in assay [2], the compound was classed as inactive.
